Peg3 prom inh – inhibitors of Peg3 promoter; inhibition, % at 20 µM; 1.7% of 360,000 active; HeLa PEG-Prom luciferase reporter, luminescence, overnight;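 active means inhibition of at least 50% at 20 µM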
MITF TRPM1 inh – inhibitors of MITF-driven TRPM1 promoter in melanoma cells; inhibition, % at 12.5 µM; 0.83% of 330,000 active; SK-MEL-5 TRPM1 promoter luciferase, 24 h; AID 488899;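 active means mean inhibition across replicates of 60% or more, whatever share of single replicates reaches that level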
HIF-2a inh – inhibitors of HIF-2a; 786-0 RCC cells HIF-2a reporter, luciferase luminescence, overnight; inhibition, % at 18.8 µM; 0.72% of 360,000 active; AID 624352;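 active means inhibition of the luminescence signal of 40% or more relative to plate controls, in a single-dose primary screen at 18.75 µM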
KKLEB cytotox – counter-screen for CF NF-kB inhibitors: cytotoxicity | KKLEB CF airway cells viability, ATPlite luminescence, overnight; active compounds read low; cells stimulated with P. aeruginosa culture filtrate | activity change (cytotoxicity), % at 5 µM | 0.36% of 360,000 active;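 active means corrected activity change at or below -50% at 5 µM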
CF NFkB block – blocks PAF-induced NF-kB reporter in cystic fibrosis cells; inhibition, % at 5 µM; KKLEB NF-kB-GFP reporter, GFP fluorescence overnight; 0.86% of 360,000 active;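 active means at least 50% inhibition at 5 µM, scaled per plate between neutral and stimulator controls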;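 further: PAF is a Pseudomonas aeruginosa culture filtrate used as stimulus; plate controls were PAF-stimulated DMSO wells for no effect and unstimulated DMSO wells for full effect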
CHOP inhibitor – inhibitors of CHOP induction in ER stress response. AID 2732. inhibition, % at 10 µM. CHO-K1 CHOP-promoter luciferase, tunicamycin-induced, 15-18 h. 3.8% of 220,000 active;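 active means compounds that reduced the stress-induced luciferase reporter signal by more than about 70% of percent inhibition, limit read from the data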;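 further: 0% = tunicamycin plus vehicle and 100% = wells without tunicamycin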
The depositor's hits bear a star; / = not tested or not shown. Shown are actives, neighbours in structure and some others; about 4.3% of the full set was active somewhere.

SMILES	Peg3 prom inh	MITF TRPM1 inh	HIF-2a inh	KKLEB cytotox	CF NFkB block	CHOP inhibitor
O=C(O)c1ccc(/C=N/NC(=O)c2cc(-c3cccs3)nc3ccccc23)cc1	65*	-6	-14	-8	2	8
CCN(CC)S(=O)(=O)c1ccc(C(=O)Nc2cccc(C)c2)cc1	-33	-19	-88	-3	5	77*
Nc1ccc(C(=O)N/N=C/c2sc(N3CCOCC3)nc2-c2ccccc2)cc1	-5	-8	3	7	-22	-29
CCOC(=O)c1c(N)c2cc([N+](=O)[O-])ccc2n1C	-21	-20	-43	19	-51	23
COc1ccc(CNC(=O)C2CCN(S(=O)(=O)c3cccc(C(F)(F)F)c3)CC2)cc1	-7	5	7	10	-1	/
CCCCn1c(=O)[nH]c(=O)c2c1nc(-c1ccccc1F)n2Cc1ccccc1OC	16	10	24	5	10	55
Cc1cc(C)c(-c2csc(NC(=O)/C=C/c3cccs3)n2)c(C)c1	-13	40	-58	-62*	58*	64
N#C/C(=C/c1ccc(N2CCCC2)c([N+](=O)[O-])c1)c1nc2ccccc2[nH]1	-99	-17	-156	-9	2	78*
O=C(Nc1cccc(OC(F)(F)F)c1)c1ccc(-c2cccnc2)c2ccoc12	-136	/	-192	-3	-14	/
CCOC(=O)c1cnc(Nc2nc3ccccc3o2)nc1CSc1nnc(C)s1	-69	-17	-112	8	-12	/
O=C(N/N=C/c1ccccn1)c1cc([N+](=O)[O-])cc([N+](=O)[O-])c1	12	67*	14	-6	-5	29
CC(CCc1ccccc1)NC(=O)COC(=O)c1cccnc1Cl (stereo unspecified)	-8	1	3	0	1	/
Cc1ccc(S(=O)ONc2cccc(NOS(=O)c3ccc(C)cc3)c2)cc1 (stereo unspecified)	11	/	8	22	-19	/
O=C(CNC(=O)c1cccc(Br)c1)N/N=C/c1cc(Br)cc(Br)c1O	54*	-4	15	1	16	91*
CC(C)(C)OC(=O)NCc1ccc(NC(=O)c2nc[nH]c2C(=O)NCCCCCCNC(=O)c2[nH]cnc2C(=O)Nc2ccc(CNC(=O)OC(C)(C)C)cc2)cc1	101*	5	13	-83*	88*	/
Cc1nn(-c2ccccc2)c(C)c1/C=N/NC(=O)CSc1nc2ccccc2c(=O)n1-c1ccc(Br)cc1	58*	-5	11	-20	21	85*
CN(c1ccc(F)cc1)S(=O)(=O)c1ccc(Cl)c(C(=O)NC2(C)CCS(=O)(=O)C2)c1 (stereo unspecified)	3	3	6	-5	20	/
CC(C)(C)NC(=O)NC(=O)COC(=O)c1ccc(OC(F)(F)F)cc1	-14	13	6	9	0	81*
C/C(=N\NC(=O)COc1cccc(C)c1)c1ccc2ccccc2c1O	-13	10	-30	-8	0	/
CS(=O)(=O)N1CCN(C(=O)c2cc(-c3cccnc3)nc3ccc(Cl)cc23)CC1	4	13	6	-13	5	-7
O=C(CN1C(=O)/C(=C2/SC(=S)N(CCS(=O)(=O)O)C2=O)c2ccccc21)Nc1cccc(Br)c1	4	-2	2	-14	-9	/
COc1ccc(CN2C[C@@H](CO)O[C@@H](n3cnc4c(NCc5ccc(F)cc5)ncnc43)C2)cc1	7	/	12	-24	27	/
Cc1cc(C)nc(NC(=O)Nc2ccc3c(c2)OCO3)c1	-199	-41	-208	-18	7	71*
CCN(CC(=O)Nc1cc(Cl)ccc1C)C(=O)c1nc2nc(C)cc(C)n2n1	22	-2	4	-11	-1	/
C=CCN1C(=O)/C(=C\c2cc(Br)c(OCc3ccccn3)c(OC)c2)SC1=S	3	-6	14	-39	50*	20
SMILES	Peg3 prom inh	MITF TRPM1 inh	HIF-2a inh	KKLEB cytotox	CF NFkB block	CHOP inhibitor
CCN(CC)Cc1cc(Nc2c3ccccc3nc3c4ccccc4n(C)c23)cc(CN(CC)CC)c1O	102*	78*	-5	17	-88	/
COc1ccc(C(C(=O)NC2CCCCC2)N(C(=O)c2cccs2)c2ccc3c(c2)OCO3)cc1 (stereo unspecified)	11	5	-7	-70*	47	33
COc1ccc(C(=O)N2CCN(Cc3ccccc3)CC2)cc1[N+](=O)[O-]	20	10	3	-1	-6	/
O/N=C/c1cc(Br)ccc1OCc1ccc(F)cc1	-110	-27	-167	6	0	/
CCOc1ccc(S(=O)(=O)N(C)c2ccc(OCC(=O)Nc3nc4ccccc4s3)cc2)cc1	15	35	11	6	-12	81*
CCOc1ccc(NC(=O)NC2(C(=O)NCc3ccco3)CCCCC2)cc1	-9	-16	-22	21	-4	/
CC(C)(C)CC(=O)NC(=S)NCCc1ccccc1	-53	-43	-151	-4	-10	70*
CCOC(=O)N1CCN(C(=O)C[C@@H]2C[C@@]3(C(=O)OC)CC(C)(C)CC=C3N(Cc3cccc4ccccc34)C2=O)CC1	/	/	9	/	/	/
CCc1c(C(=O)Nc2ccc(OC)c(Cl)c2)[nH]c(C)c1C(C)=O	1	6	-54	-5	7	86*
O=C(CCN1C(=O)[C@@H]2Cc3ccccc3CN2C1=O)NCc1ccccc1Cl	15	-10	2	10	-21	/
Cc1nn(CCc2nn[nH]n2)c2nc(-c3ccc(C4CCCCC4)cc3)cc(C(F)(F)F)c12	24	13	12	-57*	76*	106*
Cc1occc(=O)c1O	-5	1	-1	-88*	-17	6
Cc1ccc(NC(=S)Nc2ccc(OC(F)F)c(Cl)c2)cc1Cl	-15	-13	-110	-4	3	91*
COC(=O)c1sccc1NC(=O)c1ccc(Br)o1	3	6	-4	-4	8	88*
O=C(C[C@H]1C[C@H](C(=O)N2CCCCC2)[C@@]2(CCc3ccccc3)c3[nH]c4cc(-c5ccco5)ccc4c3CCN2C1=O)NCCN1CCOCC1	3	-8	-9	-6	37	/
Cn1cccc1Cc1nnc(SCC(=O)Nc2nc3ccccc3s2)n1CCc1ccccc1	17	14	-11	-6	-3	95*
